Assay outcomes: PubChem, several laboratories
An excerpt weighted towards active compounds, which were near 3.5% of everything screened.
BoNT A protease – BoNT A light chain protease inhibition; AID 588499; inhibition, % at 10 µM; multiplex microsphere protease substrate cleavage, flow cytometry; 360,000 compounds, 0.17% hits; note: plate controls were buffer without enzyme for full effect and enzyme alone for no effect
Anthrax LF inh2 – inhibitors of Bacillus anthracis lethal factor protease; P15917; multiplex microsphere protease cleavage assay, LF; inhibition, % at 10 µM; 360,000 compounds, 0.12% hits; AID 588501; note: plate controls were buffer without enzyme for full effect and enzyme alone for no effect
Target sequence (P15917 whole entry, looked up): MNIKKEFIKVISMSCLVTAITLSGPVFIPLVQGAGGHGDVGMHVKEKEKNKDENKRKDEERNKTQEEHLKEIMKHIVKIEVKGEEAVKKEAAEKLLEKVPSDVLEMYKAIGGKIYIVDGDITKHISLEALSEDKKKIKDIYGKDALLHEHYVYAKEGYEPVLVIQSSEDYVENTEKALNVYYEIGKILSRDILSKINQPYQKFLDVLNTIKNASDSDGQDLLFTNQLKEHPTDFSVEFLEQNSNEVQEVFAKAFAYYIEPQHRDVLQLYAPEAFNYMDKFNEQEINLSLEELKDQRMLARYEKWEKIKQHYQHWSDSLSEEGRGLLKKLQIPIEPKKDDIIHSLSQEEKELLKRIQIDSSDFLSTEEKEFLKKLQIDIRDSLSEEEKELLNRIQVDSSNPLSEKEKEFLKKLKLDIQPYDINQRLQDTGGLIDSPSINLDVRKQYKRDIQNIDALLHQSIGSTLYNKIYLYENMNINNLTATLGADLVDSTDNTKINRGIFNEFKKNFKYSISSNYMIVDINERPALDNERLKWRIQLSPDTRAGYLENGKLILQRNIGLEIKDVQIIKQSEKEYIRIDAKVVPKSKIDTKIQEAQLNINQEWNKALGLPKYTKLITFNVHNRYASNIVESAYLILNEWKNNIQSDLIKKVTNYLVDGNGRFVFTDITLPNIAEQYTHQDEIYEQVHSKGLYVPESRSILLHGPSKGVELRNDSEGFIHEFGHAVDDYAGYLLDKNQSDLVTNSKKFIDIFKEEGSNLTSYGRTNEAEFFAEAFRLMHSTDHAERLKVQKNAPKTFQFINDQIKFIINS
BoNT-F LC inh – BoNT F light chain protease inhibition; Multiplex microsphere protease cleavage assay, flow cytometry; inhibition, % at 10 µM; 360,000 compounds, 0.22% hits; AID 588497; in the data active = inhibition above about 35%, passing the limit was not always enough; inconclusive = no clear call, values can overlap the other calls; note: plate controls were buffer without enzyme for full effect and enzyme alone for no effect
Bead autofluor – flagged as autofluorescent in microsphere protease counterscreen; 360,000 compounds, 3.1% hits; compound autofluorescence counterscreen, microsphere flow cytometry; active compounds read high; AID 624483; fluorescence intensity (test concentration not listed); in the data active = fluorescence intensity above about 16000; inconclusive = no clear call, values can overlap the other calls
3CLpro inhibitor – SARS-CoV 3CLpro protease inhibition. recombinant SARS-CoV 3CLpro, quenched FRET peptide cleavage. inhibition, % at 6 µM. 290,000 compounds, 0.14% hits; in the data active = inhibition above about 12%
* marks the source's active call; other numbers are inactive results; ? = inconclusive; . = not tested or not shown; ! = not confirmed by another sample. Cut-off read from the data, not from the text of the source, unless noted: active = inhibition above about 30%; inconclusive = no clear call, values can overlap the other calls; inactive = below that.

SMILES	BoNT A protease	Anthrax LF inh2	BoNT-F LC inh	Bead autofluor	3CLpro inhibitor
COc1ccc(CC(=O)OCC(=O)NC(=O)NC(C)C)cc1	-2	-3	-5	23854*	-1
Cc1cc(C)n(CC(C)C(=O)O)n1 (centres undefined)	0	-1	0	3938	6
Cc1ccc2c(c1)N(CC(=O)NC(C)CCc1ccccc1)C(=O)c1cccnc1O2 (centres undefined)	0	-3	-4	6197	7
COc1ccc(-c2ccnc3nc(Sc4ncc(C(F)(F)F)cc4Cl)nn23)cc1	-2	0	-5	20277*	-4
O=C(NC(c1ccccc1)c1ccccc1)c1ccccc1	0	2	-3	2977	.
Cc1cccc(CSc2nnc(-c3ccco3)o2)c1	-1	-6	-6	4546	0
S=C(c1ccc(-c2cccc(Cl)c2)o1)N1CCCCC1	0	-11	-3	5026	1
CC(C)C(c1nnnn1C1CCCC1)N(C)C1CCCCC1 (centres undefined)	?	0	-4	20923*	-7
Cc1csc(NC(=O)CSc2nsc(SCC(=O)Nc3nc(C)cs3)c2C#N)n1	?	-9	6	21632*	-2
CCOC(=O)C1=C(Cc2ccc(F)cc2)C(=O)c2ccccc2C1=O	5	-14	-14	23756*	-2
COc1ccc(CC(=O)NCCN2CCOCC2)cc1	0	4	7	2882	8
Cc1ccccc1NC(=O)N1CCCC(c2nc(-c3ccc(C(C)C)cc3)no2)C1 (centres undefined)	0	-3	-3	23120*	3
CC(=O)c1cccc(NC(=O)Nc2ccc(C(=O)N3CCCC3)cc2)c1	0	-1	2	22040*	8
Cc1cc(OCC(=O)N2CCN(c3ccc(F)cc3)CC2)c2c(C)cc(=O)oc2c1	0	0	1	5993	-2
O=C(Nc1cc(Cl)cc(Cl)c1)C(NCCO)c1ccccc1 (centres undefined)	2	-1	0	22640*	7
CCN(CC)CCCn1c(=S)[nH]c2cc(OC)c(OC)cc2c1=O	?	-1	-8	22782*	-1
Cc1nnc(SC(C)C(=O)Nc2ccc(S(=O)(=O)N3CCCCCC3)cc2)s1 (centres undefined)	0	-2	-1	22908*	3
O=C(CN1CCCCC1)N/N=C/c1ccc(Cl)cc1Cl	3	3	42*	3971	8
Cc1c(NC(=O)Cc2cccs2)cccc1[N+](=O)[O-]	0	1	3	2166	-5
O=C(Nc1ccc2oc(-c3ccccc3)nc2c1)C1CCCO1 (centres undefined)	-2	-2	-30	2092	2
CN1CCN(c2ccccc2NC(=O)c2cc3ccccc3o2)CC1	3	1	0	21317*	0
O=C(OCc1ccccc1Cl)c1cccnc1Cl	-3	-3	-2	21281*	4
CCN(CC)c1ccc(NC(=O)Nc2cccc(C(C)=O)c2)cc1	5	-10	-13	19762*	-1
CC12CC3CC(C)(C1)CC(C(=O)Nc1nn[nH]n1)(C3)C2	?	0	2	19766*	-1
Cc1sc(-n2c(C)cc(/C=N/n3cnnc3)c2C)c(C#N)c1C	-2	-6	-4	22786*	4
SMILES	BoNT A protease	Anthrax LF inh2	BoNT-F LC inh	Bead autofluor	3CLpro inhibitor
CCOC(=O)c1ccc(N2C(=O)c3n[nH]c(C)c3C2c2ccc(OC)c(OC)c2)cc1 (centres undefined)	?	1	4	19224*	0
CCn1cc(C(=O)NCc2ccc3c(c2)OCO3)c(=O)c2cc(S(=O)(=O)N3CCOCC3)ccc21	?	0	-10	21213*	0
CCCCNC(=O)C[C@@H]1C[C@@]2(C(=O)OCC)CCCC=C2N(Cc2ccc3c(c2)OCO3)C1=O	0	-4	2	5163	.
CCOc1cccc2cc(C(=O)NCc3cccnc3)c(=O)oc12	?	-14	3	22159*	-2
CCOc1ccc(C(C(=O)Nc2ccc(F)cc2)N(C(=O)Cn2nnc3ccccc32)C2CC2)cc1 (centres undefined)	0	-4	1	5785	5
CSc1nc(N2CCN(c3ccccc3Cl)CC2)c2ccccc2n1	0	-5	-9	5233	-5
O=C(NCc1cccnc1)c1noc2c1CCCC2	4	-9	2	21847*	-4
Cc1cc(S(=O)(=O)N2CCCC(N(C)CCc3ccccn3)C2)c(C)s1 (centres undefined)	-1	1	-10	5836	0
Cc1ccc(N2CC(C(=O)NCCCn3ccnc3)CC2=O)cc1 (centres undefined)	-2	0	-3	16950*	4
CCS(=O)(=O)NCc1cn2ccsc2n1	.	.	.	.	-4
Cc1cc(C)nc(N2CCCC(C(=O)Nc3nnc(C(C)(C)C)s3)C2)n1 (centres undefined)	-1	-1	-5	4188	-1
CCOC(=O)c1c(NC(=O)CN2CCCCC2)sc(CN(C)C)c1-c1ccccc1	-2	-6	0	3268	2
O=C(O)CCc1ccc(-c2cccs2)n1NC(=O)c1ccccc1Br	-3	-2	-6	23254*	2
CCS(=O)(=O)N1CCN(S(=O)(=O)c2ccc(Cl)s2)CC1	1	-4	-13	5090	2
COc1ccc2c(C)cc(SCc3c(C)noc3C)nc2c1	4	-2	2	22377*	-1
CCc1cccc(C)c1NC(=S)NCc1ccc2[nH]c(C)cc2c1	40*	-105	-122	2743	-1
Cc1c(C(=O)N2CCN(c3ccccn3)CC2)oc2ccccc12	3	-12	1	22383*	-2
CCOCCCn1c(=NC(C)=O)c(C(=O)OCC)cc2c(=O)n3ccccc3nc21	-1	-5	-9	23789*!	-2
Cc1ccc2nc3c(cc2c1)c(NC(=O)c1ccco1)nn3CC(C)C	?	18	?	3936	4
COc1cc(NC(=O)N[C@H](C(=O)O)C(C)C)cc(OC)c1	2	1	4	21545*	0
OCc1cnc(SCc2ccccc2)n1Cc1ccccc1	0	2	4	4478	0
Cc1ccc(OCc2nnc(NC(=O)Cc3cccs3)s2)cc1	.	.	.	.	-6
COCC(C)NC(=O)c1ccc(N(C)C)cc1 (centres undefined)	-2	-2	-6	17509*	1
O=S(=O)(/C=C/c1ccccc1)NC1CCCCCC1	-1	-2	0	3527	-1
C=CCn1cccc(/C=C/C(=O)c2ccc(C(C)(C)C)cc2)c1=S	30*	13	-6	2571	3
SMILES	BoNT A protease	Anthrax LF inh2	BoNT-F LC inh	Bead autofluor	3CLpro inhibitor
CSc1nnc(-c2cnccn2)n1C	-1	0	-5	23864*	-1
Cc1ccc2nc(NC(=O)CNS(=O)(=O)c3ccc(Br)s3)sc2c1	6	0	5	21835*	3
NC(=O)c1ccc(-c2ncc(-c3ccccc3)o2)cc1	6	-2	6	18854*	1
Cc1ccc(S(=O)(=O)N2CCC(C(=O)OC(C)C(=O)NCc3ccc4c(c3)OCO4)CC2)cc1 (centres undefined)	?	-1	-3	23314*	-3
Cc1cc2ncn(-c3ncnc4sc(C)c(C)c34)c2cc1C	0	-3	4	2856	0
COc1ccc(-c2cc(-c3nnc(COC(=O)CC4CC5CCC4C5)o3)c3ccccc3n2)cc1OC (centres undefined)	52*	16	5	2180	-5
COc1ccc(CCNC(=O)c2ccc(CS(=O)(=O)c3ccc(C)cc3)o2)cc1OC	0	7	0	4495	3
